Structures are written as SMILES. About 79,000 compounds went through this panel and 15% of them were active in at least one assay; those are over-represented in the sample as a whole. Unmarked numbers belong to inactive results. The source made the active and inactive calls. No stated cut-off is given here; in the data, active means growth inhibition above about 70%; inactive means the rest.

One test can be described thus: NCI Yeast Anticancer Drug Screen. Data for the wt1 strain (AID 149).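 Further: 0% = growth of vehicle-treated wt1 cultures.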 As to conditions: S. cerevisiae wt1 strain (SPY 50644) growth inhibition; at 1.2 µM; active compounds read high. The method in brief: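 Measured: growth of wt1 yeast under compound versus vehicle treatment, reported as inhibition.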
On to `CS(=O)(=O)SCc1ccc([N+](=O)[O-])cc1`, for which the growth inhibition was -5%.
On to `Cc1csc(=S)n1OC(=O)NC1CCCCC1`, for which the growth inhibition is -5%.
Take `CCOc1ccc(NC(=O)C2=C(C)NC(C)=C(C(=O)Nc3ccc(OCC)cc3)C2c2cccc([N+](=O)[O-])c2)cc1`: the growth inhibition is 1%.
The same measure, in the same setting: to `CC(C)(C)N=C(NO)c1ccccc1` belongs 0%.
In the case of `CCCCC/C(=C(\C#N)C(=O)OCC)c1ccccc1`, the growth inhibition is -2%.
For `O=C(NCCCl)Sc1ccc(Cl)cc1`, the growth inhibition was -3%.
For the molecule `O=C1Nc2ccc(Br)cc2C1=Nc1ccc2c(c1)OCO2`, the growth inhibition is -12%.
As for `CCC(C)OC(=O)Nc1ccc(C)c(NC(=O)OC(C)CC)c1` (stereo not drawn), the growth inhibition was -3%.
The same measure, in the same setting: under `O=C(O)c1cc2ccc(Cl)cc2c(O)c1C1=CCCCC1` stands -10%; under `CN(C)Cc1cc(N=Nc2ccc(Cl)cc2)ccc1OC(=O)c1ccccc1`, 1%; under `CN1CCN(C(=O)/C=C/C(=O)c2ccccc2)CC1`, 4%.
For the molecule `CCCC/C=C/C(C)(C(=O)OCC)C(=O)OCC`, the growth inhibition was -5%.
Same read-out and setting: to `Cc1nc(-c2cc3cc([N+](=O)[O-])ccc3oc2=O)cs1` belongs -5%.
On to `Cc1nc2ccccc2nc1NNc1ccccc1`, for which the growth inhibition was 4%.
Consider `CN(C)[C@@H]1C(=O)C(C(N)=O)=C(O)[C@@]2(O)C(=O)C3=C(O)c4c(O)cccc4C[C@H]3C[C@@H]12`, for which the growth inhibition was -1%.
As for `COc1ccc(NC(=O)CC2SC(=Nc3ccccc3C)NC2=O)c([N+](=O)[O-])c1` (stereo not drawn), the growth inhibition was -1%.
For `COc1cc(O)c2c(c1O)C(=O)c1cc(C)ncc1C2=O`, the growth inhibition is 6%.
With `CSc1nnc(SC)nn1`, the growth inhibition is -4%.
As for `COc1cc(/C=C2\CCC/C(=C\c3ccc(O)c(OC)c3)C2=O)ccc1O`, the growth inhibition was 1%.
Consider `CN(C)CCNC(=O)c1cccc2cc([N+](=O)[O-])ccc12`, for which the growth inhibition was 13%.
The same measure, in the same setting: to `CCC(C)(C)c1ccc(Oc2cccc(C(=O)O)c2)cc1` belongs -1%; to `CCCCCCSc1ncnc2[nH]ncc12`, -1%; to `CC(=O)Nc1ccc(/C=C/[N+](=O)[O-])cc1`, -1%.
For the molecule `CCOC(=O)c1[nH]n(-c2ccccc2)c(=O)c1C=NC(=S)C(N)=S`, the growth inhibition was 19%.
Turning to `CCCC(O)C1CC(C(C)C)CCC1C` (stereo not drawn), the growth inhibition is -1%.
As to `O=[n+]1c2ccccc2n([O-])c2cc(Br)ccc21`, the growth inhibition was 7%.
Turning to `CN(C)CCNC(=O)c1cccc2c1Oc1c(cccc1[N+](=O)[O-])O2`, the growth inhibition was -13%.
Same read-out and setting: to `Nc1ncc(-c2ccc(Br)cc2)s1` belongs 9%; to `Cc1cc2cc3cc(C)c(N)cc3nc2cc1N`, -18%; to `CC12C(=O)OC(=O)C(c3ccccc31)c1ccccc12`, 2%.
Regarding `c1ccc2c(OCC3CO3)cccc2c1` (stereo not drawn), the growth inhibition was -2%.
Still for that read-out and setting: to `CCOC(=N)c1ccc(O)c(OC)c1` belongs -3%; to `Nc1cc(N)c(N=Nc2cccc3c(S(=O)(=O)O)cccc23)cc1N=Nc1cc([N+](=O)[O-])ccc1O`, 7%; to `COC(=O)Oc1cc(Cl)c(Cl)cc1Cl`, -1%.
Turning to `O=C(O)C1CC(c2ccccc2)=NN1c1ccccc1` (stereo not drawn), the growth inhibition is -60%.
As to `COc1cc([C@@H]2c3cc4c(cc3[C@@H](Nc3ccc(NC(=O)c5cc([N+](=O)[O-])cn5C)cc3)[C@H]3COC(=O)[C@H]23)OCO4)cc(OC)c1O`, the growth inhibition was 9%.
Turning to `O=C(O)c1ccccc1/C=N/N=C1c2ccccc2-c2ccccc21`, the growth inhibition was -1%.
In the case of `O=C1CC(=O)c2ccccc21`, the growth inhibition was 0%.
The same measure, in the same setting: under `Nc1ncnc2c1ncn2C1OC(CO)CC1O` (stereo not drawn) stands -25%.

The test is the same for the next values; noted with them: S. cerevisiae wt1 strain (SPY 50644) growth inhibition; at 3.7 µM; active compounds read high.
In the case of `CS(=O)(=O)SCc1ccc([N+](=O)[O-])cc1`, the growth inhibition is 1%.
The same measure, in the same setting: under `Cc1csc(=S)n1OC(=O)NC1CCCCC1` stands 97% (active); under `CCOc1ccc(NC(=O)C2=C(C)NC(C)=C(C(=O)Nc3ccc(OCC)cc3)C2c2cccc([N+](=O)[O-])c2)cc1`, -3%; under `CC(C)(C)N=C(NO)c1ccccc1`, 0%.
With `CCCCC/C(=C(\C#N)C(=O)OCC)c1ccccc1`, the growth inhibition was -2%.
Regarding `O=C(NCCCl)Sc1ccc(Cl)cc1`, the growth inhibition is -3%.
In the case of `O=C1Nc2ccc(Br)cc2C1=Nc1ccc2c(c1)OCO2`, the growth inhibition was -3%.
As to `CCC(C)OC(=O)Nc1ccc(C)c(NC(=O)OC(C)CC)c1` (stereo not drawn), the growth inhibition was 0%.
With `O=C(O)c1cc2ccc(Cl)cc2c(O)c1C1=CCCCC1`, the growth inhibition was 2%.
As to `CN(C)Cc1cc(N=Nc2ccc(Cl)cc2)ccc1OC(=O)c1ccccc1`, the growth inhibition is 1%.
`CN1CCN(C(=O)/C=C/C(=O)c2ccccc2)CC1`: the growth inhibition is 12%.
For `CCCC/C=C/C(C)(C(=O)OCC)C(=O)OCC`, the growth inhibition is -5%.
As to `Cc1nc(-c2cc3cc([N+](=O)[O-])ccc3oc2=O)cs1`, the growth inhibition was 5%.
Regarding `Cc1nc2ccccc2nc1NNc1ccccc1`, the growth inhibition was 9%.
As for `CN(C)[C@@H]1C(=O)C(C(N)=O)=C(O)[C@@]2(O)C(=O)C3=C(O)c4c(O)cccc4C[C@H]3C[C@@H]12`, the growth inhibition is 2%.
In the case of `COc1ccc(NC(=O)CC2SC(=Nc3ccccc3C)NC2=O)c([N+](=O)[O-])c1` (stereo not drawn), the growth inhibition is -1%.
`COc1cc(O)c2c(c1O)C(=O)c1cc(C)ncc1C2=O`: the growth inhibition is 24%.
Turning to `CSc1nnc(SC)nn1`, the growth inhibition is -5%.
Consider `COc1cc(/C=C2\CCC/C(=C\c3ccc(O)c(OC)c3)C2=O)ccc1O`, for which the growth inhibition is 10%.
For the molecule `CN(C)CCNC(=O)c1cccc2cc([N+](=O)[O-])ccc12`, the growth inhibition was 8%.
Consider `CCC(C)(C)c1ccc(Oc2cccc(C(=O)O)c2)cc1`, for which the growth inhibition is -3%.
The same measure, in the same setting: under `CCCCCCSc1ncnc2[nH]ncc12` stands -2%; under `CC(=O)Nc1ccc(/C=C/[N+](=O)[O-])cc1`, -3%; under `CCOC(=O)c1[nH]n(-c2ccccc2)c(=O)c1C=NC(=S)C(N)=S`, 8%.
For the molecule `CCCC(O)C1CC(C(C)C)CCC1C` (stereo not drawn), the growth inhibition was 0%.
Consider `O=[n+]1c2ccccc2n([O-])c2cc(Br)ccc21`, for which the growth inhibition was 43%.
With `CN(C)CCNC(=O)c1cccc2c1Oc1c(cccc1[N+](=O)[O-])O2`, the growth inhibition is -20%.
Regarding `Nc1ncc(-c2ccc(Br)cc2)s1`, the growth inhibition was 17%.
In the case of `Cc1cc2cc3cc(C)c(N)cc3nc2cc1N`, the growth inhibition is -8%.
Take `CC12C(=O)OC(=O)C(c3ccccc31)c1ccccc12`: the growth inhibition is -2%.
Take `c1ccc2c(OCC3CO3)cccc2c1` (stereo not drawn): the growth inhibition is 0%.
As to `CCOC(=N)c1ccc(O)c(OC)c1`, the growth inhibition was -2%.
On to `Nc1cc(N)c(N=Nc2cccc3c(S(=O)(=O)O)cccc23)cc1N=Nc1cc([N+](=O)[O-])ccc1O`, for which the growth inhibition is 13%.
Regarding `COC(=O)Oc1cc(Cl)c(Cl)cc1Cl`, the growth inhibition is -2%.
The same measure, in the same setting: under `O=C(O)C1CC(c2ccccc2)=NN1c1ccccc1` (stereo not drawn) stands -56%.
For the molecule `COc1cc([C@@H]2c3cc4c(cc3[C@@H](Nc3ccc(NC(=O)c5cc([N+](=O)[O-])cn5C)cc3)[C@H]3COC(=O)[C@H]23)OCO4)cc(OC)c1O`, the growth inhibition was 20%.
With `O=C(O)c1ccccc1/C=N/N=C1c2ccccc2-c2ccccc21`, the growth inhibition is 0%.
Same read-out and setting: under `O=C1CC(=O)c2ccccc21` stands -1%.
As for `Nc1ncnc2c1ncn2C1OC(CO)CC1O` (stereo not drawn), the growth inhibition was -10%.
